Experimental data from PubChem BioAssay AID1159580 (chemical genetic matrix, 2015).
Among all 5,500 compounds or so, about 2,000 (36%) were called active. Inconclusive results (about 18%) are left out. No stated cut-off is given here; in the data, active means normalized growth mostly below about 0.91 (no sharp cut-off); inconclusive means no clear call, values can overlap the other calls; inactive means mostly above about 0.92. This is one part of the list.

Assay: chemical genetic growth profiling, strain panel (AID 1159580);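 further: tested at 20 µM; growth read once vehicle control cultures reached saturation at 30 °C; 1 = growth at the plate median or of vehicle wells; lower values mean less growth of the strain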
Settings: S. cerevisiae deletion strains, growth OD

Measured: normalized growth

CN(C)CCc1c[nH]c2ccc(Cn3cncn3)cc12
inactive: locus YHR030C, strain SLT2, hits give low values 0.92 | locus YHR079C, strain IRE1, hits give low values 0.928 | locus YJL095W, strain BCK1, hits give low values 0.961 | locus YJR066W, strain TOR1, hits give low values 0.914 | locus YLR113W, strain HOG1, hits give low values 0.918 | locus YNL183C, strain NPR1, hits give low values 0.926 | locus YOR231W, strain MKK1, hits give low values 0.928 | locus YPL256C, strain CLN2, hits give low values 0.936

CC(N)=NCCC[C@H](N)C(=O)O
inactive: locus YAL040C, strain CLN3, hits give low values 1 | locus YCL061C, strain MRC1 (second series), hits give low values 1.01 | locus YDR363W, strain ESC2, hits give low values 1.01 | locus YER002W, strain NOP16, hits give low values 0.997 | locus YMR263W, strain SAP30, hits give low values 1.02 | locus YMR307W, strain GAS1, hits give low values 1.01 | locus YNL175C, strain NOP13, hits give low values 1.01 | locus YNL197C, strain WHI3, hits give low values 0.999 | locus YNL224C, strain SQS1, hits give low values 1 | locus YOR083W, strain WHI5 (second series), hits give low values 1.02 | locus YPL241C, strain CIN2, hits give low values 1.01
